Laboratory results from PubChem BioAssay (NCI).
This is part of a sample that, as a whole, favours compounds with a hit. Of some 83,000 tested, about 20% had one in any assay.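 Single-concentration screen, 48 h exposure, 96-well plates. Endpoint: percent growth. Below 10 = active.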 Values without a mark were called inactive. Activity calls are given as the source filed them.

system: UACC-62 melanoma; test: NCI-60 one-dose screen, 48 h (100 = growth as untreated, 0 = no growth, -100 = all killed); settings: 10 µM unless noted

Structure (SMILES)	growth
CCOC(=O)c1c(NC(=O)c2ccccc2)sc2c3c(ccc12)OCN(C)C3	-71.2% (active)
COc1ccc(NC(=O)c2ccc(Nc3ncnc4c3cnn4-c3cccc(F)c3)cc2)cc1	94.8%
COC(=O)c1c(C)nc(C)c2c1C(=O)C=C(NCc1ccccc1)C2=O	65.8%
CS(=O)(=O)Nc1cc(-c2ccc3ncnc(Nc4ccc5c(cnn5Cc5ccncc5)c4)c3c2)cnc1Cl	32.5%
S=c1ccnc[nH]1	102%
Cc1ccc(S(=O)(=O)c2nc(-c3ccccc3)oc2SCC(N)=O)cc1	105%
CN(C)Cc1ccc(NC(=O)c2cncc(C#Cc3cnc(N)c4ncccc34)c2)cc1C(F)(F)F	45.1%
COc1cc(/C=C/c2cn[nH]c2-c2ccc(C)cc2)cc(OC)c1OC	32.8%
CCOC(=O)C(CCN(C)C)c1ccccc1 (stereo unspecified)	102%
O=C(/C=C/c1ccccc1)N(C1CCCCC1)C1CCCCC1	75%
CC1(C)CC[C@]23CC[C@]4(C)[C@H](CC[C@@H]5[C@@]6(C)CCNCC(C)(C)[C@@H]6CC[C@]54C)[C@H]2[C@H]1OC3	94.4%
Cc1nc2sc(C(=O)Nc3cccc4ccccc34)c(N)c2cc1C(=O)c1ccccc1	33.4%
Cc1ccc(O)c(NC(=O)c2cccc(Nc3ccnc(C(F)(F)F)c3)c2)c1	30.8%
N#CSc1c[nH]c2ccc(/C=C/C(=O)/C=C(O)/C=C/c3ccc4[nH]cc(SC#N)c4c3)cc12	26.3%
COC(=O)/C(CCC=C(C)C)=C1\[C@@H](OC(C)=O)C[C@@]2(C)[C@H]1C/C(=N/O)[C@H]1[C@@]3(C)CC/C(=N\O)[C@@H](C)[C@@H]3CC[C@@]12C	93.7%
Nc1cccc(-c2ccc(COc3ccc(CC4SC(=O)NC4=O)cc3)cc2)c1 (stereo unspecified)	55.4%
CCOC(=O)c1cnn(CC(C)O)c1NC(=O)NCc1cccc(F)c1 (stereo unspecified)	92.2%
O=S(Nc1ccccc1)c1ccc(Cl)cc1 (stereo unspecified)	90.4%

Structure (SMILES)	growth
CCOC(=O)C1=C(CC(O)c2ccc(OC)cc2OC)NC(=O)NC1c1ccccc1 (stereo unspecified)	89.8%
CCn1cc(C(=O)O)c(=O)c2cc(F)c(N3CCN(CC(=O)Nc4ccccc4)C(C)C3)c(F)c21 (stereo unspecified)	78.2%
CCN(CC)c1ccc(-c2cc(-c3cc(OC)c(OC)c(OC)c3)nc(N3CCC(O)CC3)c2C#N)cc1	-49.9% (active)
C=C(C)[C@@H]1CC[C@]2(C)[C@H](C=CC3=C4C[C@@](C)(CO)CC[C@]4(C)CC[C@]32C)[C@@]1(C)CCCN	77.6%
CS(=O)/C(C#N)=C\C=C\c1cccc(Cl)c1 (stereo unspecified)	0.315% (active)
CC1=C(Cl)C(=O)c2cc(C)ccc2C1=O	96%
N#Cc1ccc(O)c(C2=NCC(c3ccc(-c4ccccc4)cc3)O2)c1 (stereo unspecified)	-5.35% (active)
CC[C@H](Nc1nc(N)nc(C)c1C#N)c1nc2cccc(CN(C)c3ncc(C(=O)NO)cn3)c2c(=O)n1-c1ccccc1	-80% (active)
Cc1nc2ccccc2c(/C=C/c2ccc(F)cc2)c1C(=O)/C=C/c1ccccc1	26.1%
O=C(CN1C(=O)S/C(=C\C(Cl)=C\c2ccccc2)C1=O)NC1CCS(=O)(=O)C1 (stereo unspecified)	72.1%
Nc1[nH]nc2nc(-c3ccccc3)n3c4ccccc4nc3c12	88.7%
CC(C)(C)OC(=O)CN1CCc2c(sc3ncnc(N4CCN(c5ccc(F)cc5)CC4)c23)C1	68.4%
N#Cc1nn(-c2cc(=O)[nH]c3ccc(Br)cc23)c(N)c1C#N	86.6%
O=c1oc2ccccc2cc1-c1nn(-c2ccccc2)cc1-c1nn[nH]n1	93.3%
COc1ccc(/C=N/NC(=O)Cn2c(-c3ccc(S(C)(=O)=O)cc3)nc3ccccc32)cc1	90.8%
CC(C)n1c2ccc(Br)cc2c2c3c(c4c5ccccc5ccc4c21)C(=O)NC3=O	101%
CCOC(=O)C1=C(c2ccccc2)N=C2N(c3ccccc3)N=C(C(C)=O)N2C1c1ccc(F)cc1 (stereo unspecified)	89.5%
COC1C(O)CC(OC2CC(OC3CC(O[C@@H]4C(=O)c5c(cc6cc(OC7CC(OC8CC(O)C(O)C(C)O8)C(O)C(C)O7)c(C)c(O)c6c5O)CC4[C@H](OC)[C@@H](O)C(C)=O)OC(C)C3O)OC(C)C2O)OC1C (stereo partly specified)	-20.9% (active)
